Results on four molecules are retold here after PubChem BioAssay (EPA / NIEHS).

The source made the active and inactive calls. Rule for the calls: active = hit-call score of the fitted dose curve at least 0.9, where 1 is the maximum; inactive = score below 0.9.

Settings in all cases: mRNA level, 48 h; actives raise or lower the signal
Read-out in assay [1]: Lipoprotein lipase (LPL), LPL (gene 4023)
Put plainly: LTEA_HepaRG_LPL: Life Technologies and Expression Analysis (LTEA) Assay for Lipoprotein lipase (LPL) using HepaRG (AID 2283515). In short, it runs like this: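 Differentiated HepaRG cells, plated 48 h, then exposed 48 h in serum-free induction medium to 8 concentrations (top 100 uM, half-log steps) in 0.5% DMSO, duplicate. LPL mRNA measured by qRT-PCR, normalized to ACTB, GAPDH and POLR2A.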

Read-out in assay [2]: MicroRNA 122 (MIR122), gene 406906
Put plainly: LTEA_HepaRG_MIR122: Life Technologies and Expression Analysis (LTEA) Assay for MicroRNA 122 (MIR122) using HepaRG (AID 2283516). Note: the transcript read is the microRNA miR-122. The method in brief:
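HepaRG plated 48 h, switched to serum-free induction medium, then treated in duplicate for 48 h (100 uM top, half-log steps, 0.5% DMSO vehicle). RNA isolated, qRT-PCR performed, concentration-response fitted both directions relative to DMSO.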

Read-out in assay [3]: matrix metalloproteinase-10 (MMP10), MMP10 (gene 4319)
Put plainly: LTEA_HepaRG_MMP10: Life Technologies and Expression Analysis (LTEA) Assay for matrix metalloproteinase-10 (MMP10) using HepaRG (AID 2283517). In short, it runs like this: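 Differentiated HepaRG cells in serum-free induction medium exposed 48 h in duplicate to 8-point half-log series up to 100 uM in 0.5% DMSO. mRNA quantified by qRT-PCR, normalised to ACTB, GAPDH, POLR2A; bidirectional fit versus DMSO.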

Read-out in a further assay: MYC, MYC (gene 4609)
Briefly: LTEA_HepaRG_MYC: Life Technologies and Expression Analysis (LTEA) Assay for MYC using HepaRG (AID 2283518). In short, it runs like this: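 Cells are thawed, plated and cultured 48 h, then treated for 48 h with test chemicals (eight half-log concentrations from 100 uM, 0.5% DMSO vehicle). RNA is isolated and MYC expression quantified by qRT-PCR against three housekeeping genes.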

Read-out in assay [4]: matrix metalloproteinase-3 (MMP3), MMP3 (gene 4314)
Put plainly: LTEA_HepaRG_MMP3: Life Technologies and Expression Analysis (LTEA) Assay for matrix metalloproteinase-3 (MMP3) using HepaRG (AID 2283519). The method in brief:
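HepaRG cells (~100,000/well) in serum-free induction medium were dosed in duplicate for 48 h with an 8-point half-log series from 100 uM, 0.5% DMSO. MMP3 mRNA was quantified by Fluidigm TaqMan qRT-PCR, normalized to three housekeeping genes.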

Read-out in assay [5]: Paternally Expressed 10 (PEG10), PEG10 (gene 23089)
Put plainly: LTEA_HepaRG_PEG10: Life Technologies and Expression Analysis (LTEA) Assay for Paternally Expressed 10 (PEG10) using HepaRG (AID 2283520). In short, it runs like this: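 HepaRG, 48 h post-plating → serum-free induction medium → 48 h chemical exposure (duplicate, 8-pt, max 100 uM, half-log, 0.5% DMSO) → lysis in RLT → TaqMan qRT-PCR for PEG10, ACTB/GAPDH/POLR2A normalisation.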

Read-out in assay [6]: Protein phosphatase 2A (PPP2R4), PTPA (gene 5524)
Put plainly: LTEA_HepaRG_PPP2R4: Life Technologies and Expression Analysis (LTEA) Assay for Protein phosphatase 2A (PPP2R4) using HepaRG (AID 2283522). The method in brief:
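Readout is PPP2R4 transcript level by microfluidic qRT-PCR after 48 h chemical treatment of human HepaRG liver cells. Concentrations spanned 100 uM downward in half-log steps; gain or loss of signal was fitted relative to DMSO.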

Read-out in assay [7]: Phosphatase and tensin (PTEN), PTEN (gene 5728)
Put plainly: LTEA_HepaRG_PTEN: Life Technologies and Expression Analysis (LTEA) Assay for Phosphatase and tensin (PTEN) using HepaRG (AID 2283523). In short, it runs like this:
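HepaRG cells, 48 h after plating, exposed in duplicate for 48 h in serum-free induction medium to 8 half-log concentrations up to 100 uM (0.5% DMSO). PTEN mRNA by qRT-PCR, normalized to ACTB, GAPDH, POLR2A; bidirectional fit versus DMSO.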

Read-out in assay [8]: solute carrier (SLC22A1), SLC22A1 (gene 6580)
Briefly: LTEA_HepaRG_SLC22A1: Life Technologies and Expression Analysis (LTEA) Assay for solute carrier (SLC22A1) using HepaRG (AID 2283524). The method in brief:
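Differentiated human HepaRG cells in serum-free induction medium, exposed 48 h in duplicate to 8-point half-log series from 100 µM top in 0.5% DMSO. SLC22A1 mRNA by TaqMan qRT-PCR normalized to ACTB, GAPDH, POLR2A; bidirectional fit versus DMSO.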

Read-out in assay [9]: NAD(P)H dehydrogenase [quinone] 1 (NQO1), NQO1 (gene 1728)
Put plainly: LTEA_HepaRG_NQO1: Life Technologies and Expression Analysis (LTEA) Assay for NAD(P)H dehydrogenase [quinone] 1 (NQO1) using HepaRG (AID 2283526). In short, it runs like this: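 HepaRG, 48 h post-plating → serum-free induction medium → test chemical 48 h (duplicate, 100 uM top, half-log x8, 0.5% DMSO) → RNA isolation → qRT-PCR, ACTB/GAPDH/POLR2A normalization; bidirectional curve fit vs DMSO baseline.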

Read-out in assay [10]: Nuclear factor erythroid 2-related factor 2 (Homo sapiens) (UniProt Q16236)
Put plainly: LTEA_HepaRG_NFE2L2: Life Technologies and Expression Analysis (LTEA) Assay for Nuclear factor erythroid 2-related factor 2 (NFE2L2) Transcription Factor using HepaRG (AID 2283527).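 Note: TaqMan qRT-PCR transcript level normalised to ACTB GAPDH and POLR2A housekeeping genes.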 In short, it runs like this: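 Differentiated human HepaRG cells, serum-free induction medium, exposed 48 h in duplicate to eight half-log concentrations up to 100 uM in 0.5% DMSO. NFE2L2 mRNA by Fluidigm TaqMan qRT-PCR, normalised to ACTB, GAPDH, POLR2A; bidirectional change versus DMSO.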

Read-out in assay [11]: succinate dehydrogenase complex iron sulfur subunit B (SDHB), SDHB (gene 6390)
Put plainly: LTEA_HepaRG_SDHB: Life Technologies and Expression Analysis (LTEA) Assay for succinate dehydrogenase complex iron sulfur subunit B (SDHB) using HepaRG (AID 2283528). In short, it runs like this:
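Readout is SDHB transcript level by qRT-PCR, normalised to three housekeeping genes and fitted bidirectionally against 0.5% DMSO vehicle. Human HepaRG cells were treated for 48 h at up to 100 uM.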

Read-out in assay [12]: solute carrier (SLCO1B1), SLCO1B1 (gene 10599)
Put plainly: LTEA_HepaRG_SLCO1B1: Life Technologies and Expression Analysis (LTEA) Assay for solute carrier (SLCO1B1) using HepaRG (AID 2283530). The method in brief:
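Gain or loss of SLCO1B1 mRNA is fitted against the 0.5% DMSO vehicle in human HepaRG liver cells treated 48 h at up to 100 uM in half-log steps. Expression comes from qRT-PCR normalized to endogenous controls.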

Read-out in assay [13]: sulfotransferase 2A1 (SULT2A1), SULT2A1 (gene 6822)
Put plainly: LTEA_HepaRG_SULT2A1: Life Technologies and Expression Analysis (LTEA) Assay for sulfotransferase 2A1 (SULT2A1) using HepaRG (AID 2283531). The method in brief: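 Cells were plated and cultured 48 h, switched to serum-free induction medium, then dosed in duplicate for 48 h (8 concentrations, max 100 uM). RNA was isolated and SULT2A1 expression measured by qRT-PCR; gain or loss of signal fitted relative to DMSO.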

Read-out in assay [14]: Transforming Growth Factor (TGFB1), TGFB1 (gene 7040)
Briefly: LTEA_HepaRG_TGFB1: Life Technologies and Expression Analysis (LTEA) Assay for Transforming Growth Factor (TGFB1) Transporter using HepaRG (AID 2283533). The method in brief: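 Expression change of TGFB1 in human HepaRG cells is measured after a 48 h chemical exposure, up to 100 uM in 0.5% DMSO vehicle. Curves are fitted in both directions relative to the DMSO baseline.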

Read-out in the next assay: TIMP1, TIMP1 (gene 7076)
Briefly: LTEA_HepaRG_TIMP1: Life Technologies and Expression Analysis (LTEA) Assay for TIMP1 using HepaRG (AID 2283534).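 Note: TaqMan qRT-PCR signal normalized to ACTB GAPDH and POLR2A housekeeping genes.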 In short, it runs like this:
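We dosed human liver HepaRG cultures for 48 hours with up to 100 uM test chemical and measured TIMP1 expression by qRT-PCR. Activity in either direction is fitted relative to the 0.5% DMSO vehicle.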

Read-out in assay [15]: Nuclear factor NF-kappa-B p105 subunit (Homo sapiens) (UniProt P19838)
Briefly: LTEA_HepaRG_NFKB1: Life Technologies and Expression Analysis (LTEA) Assay for Nuclear Factor Kappa B Subunit 1 (NFKB1) using HepaRG (AID 2283521).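 Note: TaqMan qRT-PCR transcript normalised to ACTB GAPDH and POLR2A housekeeping genes.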 In short, it runs like this: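 HepaRG, 48 h exposure; 8-pt half-log series from 100 uM in 0.5% DMSO; duplicates. Readout: NFKB1 mRNA by qRT-PCR (Fluidigm arrays), housekeeping-normalized. Gain/loss fit vs DMSO baseline.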

Read-out in assay [16]: Pyruvate Dehydrogenase Kinase 4 (PDK4), PDK4 (gene 5166)
Briefly: LTEA_HepaRG_PDK4: Life Technologies and Expression Analysis (LTEA) Assay for Pyruvate Dehydrogenase Kinase 4 (PDK4) using HepaRG (AID 2283525). In short, it runs like this: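 HepaRG cells plated 48 h, then switched to serum-free induction medium and exposed in duplicate for 48 h to 8 half-log concentrations from 100 uM in 0.5% DMSO. PDK4 mRNA measured by qRT-PCR, normalized to ACTB, GAPDH and POLR2A; bidirectional fit versus DMSO.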

Read-out in assay [17]: Signal transducer and activator of transcription 3 (Homo sapiens) (UniProt P40763)
Put plainly: LTEA_HepaRG_STAT3: Life Technologies and Expression Analysis (LTEA) Assay for Signal transducer and activator of transcription (STAT3) using HepaRG (AID 2283529). The method in brief: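 Differentiated HepaRG cells, serum-free induction medium, dosed 48 h in duplicate, 8 half-log concentrations from 100 uM in 0.5% DMSO. STAT3 mRNA by qRT-PCR, normalised to ACTB, GAPDH, POLR2A; bidirectional fit versus DMSO.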

Read-out in assay [18]: Transforming Growth Factor (TGFA), TGFA (gene 7039)
Briefly: LTEA_HepaRG_TGFA: Life Technologies and Expression Analysis (LTEA) Assay for Transforming Growth Factor (TGFA) using HepaRG (AID 2283532). The method in brief:
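Differentiated HepaRG cells exposed 48 hours in serum-free induction medium, 0.5% DMSO vehicle, 8-point half-log series from 100 uM, in duplicate. TGFA mRNA by TaqMan qRT-PCR, normalised to ACTB, GAPDH, POLR2A; bidirectional fit versus DMSO.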

Sequence of Nuclear factor erythroid 2-related factor 2 (Homo sapiens) (Q16236 whole entry, looked up): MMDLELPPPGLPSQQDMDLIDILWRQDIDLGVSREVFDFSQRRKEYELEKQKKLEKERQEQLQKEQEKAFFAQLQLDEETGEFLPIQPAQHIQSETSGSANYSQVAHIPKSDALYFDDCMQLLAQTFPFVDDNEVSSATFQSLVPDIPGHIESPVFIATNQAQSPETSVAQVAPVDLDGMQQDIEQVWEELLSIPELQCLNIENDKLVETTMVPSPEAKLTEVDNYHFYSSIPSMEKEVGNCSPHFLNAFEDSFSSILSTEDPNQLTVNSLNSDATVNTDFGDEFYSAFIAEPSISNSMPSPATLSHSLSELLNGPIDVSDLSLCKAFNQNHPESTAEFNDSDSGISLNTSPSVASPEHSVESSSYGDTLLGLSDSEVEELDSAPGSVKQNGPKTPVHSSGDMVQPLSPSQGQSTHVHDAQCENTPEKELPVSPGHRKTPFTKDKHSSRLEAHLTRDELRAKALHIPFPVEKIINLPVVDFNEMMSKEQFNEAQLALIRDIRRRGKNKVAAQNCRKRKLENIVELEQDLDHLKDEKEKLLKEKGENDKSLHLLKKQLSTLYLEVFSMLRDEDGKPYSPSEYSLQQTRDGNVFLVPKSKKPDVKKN
Sequence of Nuclear factor NF-kappa-B p105 subunit (Homo sapiens) (P19838 whole entry, looked up): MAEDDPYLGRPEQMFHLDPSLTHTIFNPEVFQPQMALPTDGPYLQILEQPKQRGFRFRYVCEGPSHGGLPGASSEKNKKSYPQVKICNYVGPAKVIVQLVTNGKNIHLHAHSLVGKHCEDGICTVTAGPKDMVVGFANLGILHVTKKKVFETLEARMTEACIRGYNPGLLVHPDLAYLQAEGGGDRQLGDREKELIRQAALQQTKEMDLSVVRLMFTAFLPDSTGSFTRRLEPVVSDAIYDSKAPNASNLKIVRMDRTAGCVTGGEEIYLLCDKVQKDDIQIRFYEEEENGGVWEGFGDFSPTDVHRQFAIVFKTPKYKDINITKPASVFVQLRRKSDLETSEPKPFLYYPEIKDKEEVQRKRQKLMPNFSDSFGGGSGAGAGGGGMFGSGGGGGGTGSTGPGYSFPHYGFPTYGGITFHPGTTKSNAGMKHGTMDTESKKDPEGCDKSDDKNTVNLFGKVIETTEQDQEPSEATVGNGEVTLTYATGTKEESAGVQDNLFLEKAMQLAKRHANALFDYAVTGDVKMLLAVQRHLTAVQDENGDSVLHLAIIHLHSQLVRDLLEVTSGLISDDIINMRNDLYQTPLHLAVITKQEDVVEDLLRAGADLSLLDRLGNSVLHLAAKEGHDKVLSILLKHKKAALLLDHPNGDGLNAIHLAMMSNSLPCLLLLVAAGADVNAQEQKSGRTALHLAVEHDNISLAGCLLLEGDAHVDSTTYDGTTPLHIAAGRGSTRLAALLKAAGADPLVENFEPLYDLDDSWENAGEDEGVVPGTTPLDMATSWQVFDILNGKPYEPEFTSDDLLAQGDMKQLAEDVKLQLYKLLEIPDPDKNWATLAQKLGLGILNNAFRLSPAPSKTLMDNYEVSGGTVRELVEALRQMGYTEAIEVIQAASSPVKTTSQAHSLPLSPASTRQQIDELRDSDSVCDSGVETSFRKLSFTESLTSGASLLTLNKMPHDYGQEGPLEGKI
Sequence of Signal transducer and activator of transcription 3 (Homo sapiens) (P40763 whole entry, looked up): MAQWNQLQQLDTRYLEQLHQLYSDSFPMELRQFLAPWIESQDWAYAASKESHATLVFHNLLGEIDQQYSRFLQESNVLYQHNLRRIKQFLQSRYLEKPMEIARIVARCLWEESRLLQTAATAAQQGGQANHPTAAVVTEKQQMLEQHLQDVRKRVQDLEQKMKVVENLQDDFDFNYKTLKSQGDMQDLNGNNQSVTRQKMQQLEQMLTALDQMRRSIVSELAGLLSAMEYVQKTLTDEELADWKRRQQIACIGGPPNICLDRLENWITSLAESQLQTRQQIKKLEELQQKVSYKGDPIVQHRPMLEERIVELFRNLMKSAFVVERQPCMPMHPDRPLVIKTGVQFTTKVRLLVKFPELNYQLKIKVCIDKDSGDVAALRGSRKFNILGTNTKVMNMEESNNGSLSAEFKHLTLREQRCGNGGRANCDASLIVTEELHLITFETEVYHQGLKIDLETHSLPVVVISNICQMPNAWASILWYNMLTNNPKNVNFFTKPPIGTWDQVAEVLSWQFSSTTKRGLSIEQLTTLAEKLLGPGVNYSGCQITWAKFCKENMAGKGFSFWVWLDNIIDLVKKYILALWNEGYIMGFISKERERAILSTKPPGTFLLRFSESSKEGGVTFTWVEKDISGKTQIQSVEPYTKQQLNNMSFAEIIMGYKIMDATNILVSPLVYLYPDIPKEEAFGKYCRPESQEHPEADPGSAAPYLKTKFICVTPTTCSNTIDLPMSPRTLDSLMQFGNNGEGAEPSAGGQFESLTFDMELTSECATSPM

What is called AC50 is the concentration at which the activity in the assay is half-maximal. In the case of `CC(C)(c1cc(Br)c(O)c(Br)c1)c1cc(Br)c(O)c(Br)c1`, the AC50 is 84.5 µM (active) in assay [1]; 89.5 µM (active) in the assay with MYC, MYC (gene 4609); 72.7 µM (active) in [7]; 53.4 µM (active) in assay [8]; 86.6 µM (active) in assay [9]; 91.4 µM (active) in assay [13]. For the same molecule, the result in assay [2], in assay [3], in [4], in assay [5], in assay [6] and in assay [10] was inactive. The outcome was “inactive” in [11]; “inactive” in assay [12]; “inactive” in [14]; “inactive” with TIMP1, TIMP1 (gene 7076).

Take `O=C(O)Cn1c(=O)n(Cc2ccc(Br)cc2F)c(=O)c2ccc(Cl)cc21`: the AC50 in assay [1] is 9.92 µM (active). Further, the molecule was classed as inactive in assay [2], in assay [3], in [5], in assay [15], in [6] and in assay [8]. Moreover, the call in [9], in [10], in assay [11], in [12], in assay [13] and in assay [14] was inactive. For the same molecule, in the assay with TIMP1, TIMP1 (gene 7076), the molecule was called inactive.

Consider `O=C(O)c1ccccc1-n1cc(C(=O)O)c(=O)c2cc(Nc3c(F)cc(F)cc3Cl)c(Cl)cc21`, for which the outcome in assay [1] was “inactive”; in assay [2], “inactive”; in assay [3], “inactive”; in the assay with MYC, MYC (gene 4609), “inactive”; in [15] it was “inactive”; in assay [6], “inactive”. Further, the molecule was classed as inactive in assay [7], in assay [8], in [16], in assay [9], in [10] and in assay [11]. For the same molecule, the outcome in assay [17] is “inactive”; in assay [12], “inactive”; in [13] it was “inactive”; in assay [18], “inactive”; in assay [14] it was “inactive”; with TIMP1, TIMP1 (gene 7076), “inactive”. Also, in [5], the AC50 was 21.1 µM (active).

As to `CCCCOC(=O)c1ccc(O)cc1`, the molecule was called inactive in assay [1], in [2], in [3], in assay [5], in assay [6] and in assay [8]. The molecule was classed as inactive in assay [9], in assay [10], in [11], in assay [12], in assay [13] and in [18]. Besides, the outcome is “inactive” in [14] and “inactive” with TIMP1, TIMP1 (gene 7076).
